Results on 16 molecules are retold here after PubChem BioAssay AID434994 (NMMLSC, 2010).

The list shows a part of the results. Values without a mark were called inactive.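 How the source made its calls: active means superoxide signal below 65% of the plate average of sample wells; inactive means the rest.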

The assay can be described thus: superoxide lowering in aged yeast cells, confirmation, cherry picked compounds (AID 434994).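 Further: cells aged with compound for 7 days at 30 degrees C before staining; 100% equals mean DHE fluorescence of all compound wells on the plate.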 The note with it: S. cerevisiae aging, superoxide DHE fluorescence; at 10 µM; active compounds read low.

Take `COc1cc(NC(=O)CSc2ccc(-c3cccnc3)nn2)cc(OC)c1`: the superoxide response (% of plate) was 123%.
As to `CCn1c2ccccc2c2cc(NC(=O)CNC)ccc21`, the superoxide response (% of plate) is 107%.
For `O=C(CSCc1ccccc1)Nc1ccccc1` the value was 107%; for `O=C(Nc1ccccc1N1CCCC1)c1ccc2ccccc2c1`, 95.3%.
`Cc1ccc(C23CC4CC(CC(C(=O)NCC(=O)O)(C4)C2)C3)cc1`: the superoxide response (% of plate) was 106%.
Consider `CSc1sc(C(=O)NNC(=O)c2ccc(Cl)cc2)c2c1C=CCC2`, for which the superoxide response (% of plate) is 104%.
For the molecule `COc1ccc(NC(C)=O)cc1NC(=O)CN1CCN(c2ccccn2)CC1`, the superoxide response (% of plate) was 103%.
For `Cc1ccc(-c2nc(CSCC(=O)NC3CCN(Cc4ccccc4)CC3)c(C)o2)cc1` the value was 101%; for `Cc1ccc2cccc(S(=O)(=O)N3CCN(c4ccccc4F)CC3)c2n1`, 119%.
For `Cc1cc(C(F)F)n2nc(C(=O)Nc3ccc(S(=O)(=O)NC45CC6CC(CC(C6)C4)C5)cc3)nc2n1` the value was 111%.
Regarding `CC(C)(C)NC(=O)COc1ccc(CNc2ccc3[nH]c(=O)[nH]c3c2)cc1`, the superoxide response (% of plate) was 96.2%.
As for `Cc1ccccc1NC(=O)NCC1CCN(Cc2cccc(Cl)c2)CC1`, the superoxide response (% of plate) is 94.6%.
Consider `NC(=S)Nc1c(Cl)cccc1Cl`, for which the superoxide response (% of plate) is 109%.
Take `CCCC(C)C(=O)OCC(=O)Nc1c(Br)cc(C)cc1Br` (stereo unspecified): the superoxide response (% of plate) was 101%.
`O=C(CSc1ccc(-c2ccc(-n3cccn3)cc2)nn1)Nc1ccc([N+](=O)[O-])cc1`: the superoxide response (% of plate) was 95.7%.
For `CC(C)NC(=O)/C(C#N)=C\c1ccc(N(C)C)c(Br)c1` the value was 88.1%.
